hERG WT inh = KCNH2 (human, wildtype) channel inhibition. Q12809. U2OS, BacMam KCNH2, thallium flux FluxOr; active compounds read low. activity change, % at 1.84 µM. 0.37% of 340,000 active. AID 720551;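 active = maximum activity change below -70%; inconclusive = maximum activity change between -70% and -50%; inactive = maximum activity change above -50%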
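U2OS cells transduced with wild-type KCNH2 virus are loaded with FluxOr dye for 45 min, and thallium flux is measured in kinetic reads before and after stimulation buffer. Rate constants are normalized to DMSO controls.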
RXFP1 ag = agonists of human relaxin receptor RXFP1 | Q9HBX9 | HEK293T-RXFP1 cAMP TR-FRET, 30 min; response scale: percent of porcine relaxin response, buffer zero | Potency, µM (series often up to 57.5 µM), for inactives: top-dose activation, hits mostly activators | 0.3% of 370,000 active | AID 2676; active = well fitted activation curve with a large enough effect; inconclusive = small, poorly fitted or top-dose-only effect; also: potency is read from the fitted curve at half-maximal effect; nearly all actives have a fitted effect of over 60% in size
Target sequence (Q9HBX9 whole entry, looked up): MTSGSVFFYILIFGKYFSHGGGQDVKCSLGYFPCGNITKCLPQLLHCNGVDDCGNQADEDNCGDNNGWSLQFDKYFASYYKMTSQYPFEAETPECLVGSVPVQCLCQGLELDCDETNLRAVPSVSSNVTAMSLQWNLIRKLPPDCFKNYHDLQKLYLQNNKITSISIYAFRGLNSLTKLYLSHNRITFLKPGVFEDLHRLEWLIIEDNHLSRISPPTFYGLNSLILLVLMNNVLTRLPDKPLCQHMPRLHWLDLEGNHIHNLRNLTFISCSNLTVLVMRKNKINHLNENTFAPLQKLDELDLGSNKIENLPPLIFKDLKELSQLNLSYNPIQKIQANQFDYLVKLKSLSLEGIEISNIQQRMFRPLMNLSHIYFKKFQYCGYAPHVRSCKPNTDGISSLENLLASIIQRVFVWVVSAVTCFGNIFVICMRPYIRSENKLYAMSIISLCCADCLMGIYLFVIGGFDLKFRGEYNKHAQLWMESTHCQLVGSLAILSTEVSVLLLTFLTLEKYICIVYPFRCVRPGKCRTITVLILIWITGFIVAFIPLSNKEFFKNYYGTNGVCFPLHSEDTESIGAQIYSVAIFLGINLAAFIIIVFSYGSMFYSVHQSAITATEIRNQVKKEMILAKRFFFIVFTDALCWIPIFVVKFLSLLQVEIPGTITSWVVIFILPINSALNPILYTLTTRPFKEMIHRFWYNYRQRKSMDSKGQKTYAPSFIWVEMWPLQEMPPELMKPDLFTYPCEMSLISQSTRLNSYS
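HEK293 cells stably expressing RXFP1, treated 30 min at 37C with compounds plus PDE4 inhibitor Ro 20174; cAMP measured by HTRF TR-FRET. Normalized to buffer and 29 nM porcine relaxin; EC50 by Hill fit.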
RXFP1 antagonist = RXFP1 (human) relaxin receptor antagonism | 0.59% of 350,000 active | AID 1259400 | HEK293-RXFP1, relaxin-stimulated cAMP HTRF, 30 min; active compounds read low | activity change, negative = inhibition, % at 57.5 µM;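 active = activity change of -60% or lower, but not beyond a set lower limit; inconclusive = change between -60% and -40%, or beyond the set limit; inactive = change above -40%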
KCNH2 3.1 inh = inhibitors of human KCNH2 3.1 potassium channel isoform. U2OS KCNH2 3.1, thallium flux FluxOr; active compounds read low. activity change, % (tested at about 1.8 µM). 0.95% of 340,000 active. AID 720553;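 active = maximum activity change below -70%; inconclusive = maximum activity change from -70% to -50%; inactive = maximum activity change above -50%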;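 also: thallium influx rate constant from kinetic fluorescence after stimulation buffer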
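Virally transduced U2OS (3.1 isoform, 4 h infection in dark at RT) → overnight 37 C → FluxOr + Red40 in HBSS/HEPES, 45 min → stimulation buffer, 2 min kinetic read → rate constant vs DMSO controls.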
Akt phos inh = inhibitors of Akt phosphorylation; Neuro2A IGF-stimulated pAkt S473 HTRF, 20 min; active compounds read low; activity change, % for hits at 50 µM; 0.32% of 360,000 active; AID 651550; in the data active = activity change below about -80%; inconclusive = mostly about -51% to -80%
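Single-point screen (50 µM final compound) in Neuro2A cells stimulated 20 min with 6 nM IGF at 37 deg C. After lysis, Ser473-phosphorylated Akt read by HTRF (ex 330 nm, em 615/665 nm) as the 665/615 ratio.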
Starred values were filed as active, the others as inactive; i = inactive; ? = inconclusive; / = not tested or not shown. An excerpt weighted towards active compounds, which were near 1.7% of everything screened. % is scaled to controls: 0 for no effect and ±100 for the full control effect.

SMILES | hERG WT inh | RXFP1 ag | RXFP1 antagonist | KCNH2 3.1 inh | Akt phos inh
CN(C)c1cccc(CNC(=O)c2csc([C@@H]3O[C@H](CO)[C@@H](O)[C@H]3O)n2)c1 | / | / | / | / | i
Cc1cc(C)n2nc(C(=O)Nc3ccc4c(c3)OCO4)nc2n1 | -1 | 19% | -7 | -5 | i
CCN(CC)c1ccc2c(-c3ccc(S(=O)(=O)O)cc3S(=O)(=O)[O-])c3ccc(=[N+](CC)CC)cc-3oc2c1 | 3 | 28µM* | 37 | -9 | i
NC(=O)c1ccc(NC(=O)c2ccc(CN3CCOCC3)cc2)cc1 | -8 | 1% | 5 | -3 | i
CCOC(=O)N1CCN(C(=O)c2ccc3c(=O)n(-c4ccc(OC)cc4)c(=S)[nH]c3c2)CC1 | 4 | -1% | 3 | 22 | i
O=C(CN1CCCc2ccccc21)N/N=C/c1ccc(F)cc1F | -2 | 1% | -20 | -2 | i
Cc1nc(N)sc1-c1csc(Nc2ccccn2)n1 | -5 | 1% | -5 | 5 | -110%*
CCOC(=O)C1(CCc2ccccc2)CCN(Cc2cccc3nccnc23)CC1 | -34 | 1% | 3 | -99* | i
CCCSc1nc(N)c(C#N)c(-c2ccc(C)cc2)c1C#N | 2 | 28% | -4 | -2 | -91%*
COc1ccc(-c2csc(N(CCCN(C)C)C(=O)c3ccccc3Cl)n2)cc1 | 17 | / | -10 | -16 | i
CCOC(=O)NCC(C#CCN(CC)CC)N(CC)CC (stereo not drawn) | -23 | 1% | -2 | 14 | i
COc1ccc(C2CCCN2C(=S)Nc2cccc(C)c2)cc1OC (stereo not drawn) | 15 | 0% | -10 | -8 | i
Cc1ccc(S(=O)(=O)Nc2ccccc2C=Nc2cccc(C)c2C)cc1 | 2 | -3% | -66* | 0 | i
COc1ccc(CN2CCC(C(=O)c3cccc(Cl)c3)CC2)cc1 | ? | -1% | -11 | -108* | i
Cc1ccc(CN2CCC(c3cc(-c4ccc(Cl)cc4)n[nH]3)CC2)cc1 | -84* | -1% | -36 | -102* | i
CC(C)(C)c1nnc(N/N=C/c2cc(Br)ccc2O)n(N)c1=O | 16 | 1% | -88* | -36 | i
COc1ccccc1C1CCN(C(=O)c2cccc([N+](=O)[O-])c2)CC1 | 16 | 2% | 2 | -11 | i
C=CCc1ccc(OCC(O)CN2CCC(Cc3ccccc3)CC2)c(OC)c1 (stereo not drawn) | -31 | 0% | -17 | -86* | i
COc1ccc(NC(=O)CN2CCN(CC(=O)Nc3ccccc3OC)CC2)c(OC)c1 | 18 | 5% | 8 | -31 | i
Cc1cccc(-n2c(-c3csc4ccccc34)n[nH]c2=S)c1 | 4 | 3% | -117* | -5 | i
Cc1ccc(S(=O)(=O)NCc2cccnc2)c(C)c1 | -13 | -5% | -5 | -71* | i
COc1ccc(N(C)S(=O)(=O)c2ccc(C)cc2)c([N+](=O)[O-])c1 | -2 | -1% | -2 | 2 | i
O=C(Nc1cccc(-c2cccc(F)c2)c1)C1CCN(C2CCC2)CC1 | -97* | 3% | 2 | -91* | i
CCOC(=O)C(=Cc1ccc(F)cc1)C(=O)OCC | / | 2% | / | / | /
CCCCN(C(=O)c1ccc2c(c1)OCO2)C1CCS(=O)(=O)C1 (stereo not drawn) | 1 | 0% | 10 | -76* | i
SMILES | hERG WT inh | RXFP1 ag | RXFP1 antagonist | KCNH2 3.1 inh | Akt phos inh
CCCCNC(=O)c1cc(C)nn1-c1ccccc1 | -10 | 4% | 13 | -13 | i
C=CCn1cc(CN2CCC(C(=O)Nc3cccc(-c4cccc(F)c4)c3)CC2)c(C)n1 | -6 | -2% | -34 | -49 | i
CCOc1cccc(-c2c(C(=O)N/N=C/c3sccc3C)nnn2-c2nonc2N)c1 | -13 | 1% | -2 | -16 | i
Cc1cccc(-n2c(N)c(-c3nc4ccccc4n3C)c3nc4ccccc4nc32)c1 | -134* | 7% | 20 | -96* | i
Cc1cc(C)n2nc(SCc3ccc(F)cc3Cl)nc2n1 | -15 | 0% | 9 | -2 | i
COc1cccc(CN2CCN(C(=S)NCc3ccc(Cl)cc3)CC2)c1 | 15 | -1% | 0 | -75* | i
CSc1ncnc2c1ncn2CCCN[C@H](C)c1cccc2ccccc12 | 2 | / | 3 | 2 | i
O=C(OCc1cccc([N+](=O)[O-])c1)c1cnccn1 | -11 | 22µM* | 0 | 8 | i
COc1ccc(-c2nc(Cn3c(SCc4ccccc4F)nc4ccncc43)c(C)o2)cc1OC | / | 0% | / | / | /
CC(C)(C)c1cc(NC(=O)C2(C)CCN2C(=O)c2ccccc2CCc2ccccc2)no1 (stereo not drawn) | / | / | / | / | i
COc1ccc(CC(=O)N2CCN(S(=O)(=O)c3ccc(Cl)s3)CC2)cc1 | -13 | -2% | 6 | 1 | i
Cc1nnc(Nc2ccc(S(N)(=O)=O)cc2)c2ccccc12 | -4 | 25µM* | 35 | -28 | i
COC(=O)c1cc(S(=O)(=O)NCc2ccccc2Cl)c[nH]1 | 27 | -2% | / | 0 | i
COc1ccc(C(=O)Nc2nc3ccccc3s2)cc1 | -12 | 2% | -66* | 2 | i
COc1ccc(Cn2c(-c3ccc(OC)c(O)c3)nc3ccccc32)cc1O | 2 | -1% | -72* | -5 | i
NC(=O)C1CCCN(C(=O)c2ccc(-c3cccc(Cl)c3Cl)o2)C1 (stereo not drawn) | -5 | 4% | -15 | 5 | i
CC(C)N(C)C1CCN(C(=O)Nc2ccc(Cl)cc2)CC1 | 18 | 1% | -5 | -198* | i
O=C(Nc1ccc(F)cc1)c1sc2cc(C(F)(F)F)cnc2c1-c1cccs1 | -4 | 0% | -13 | -49 | i
CCOC(=O)c1cn(-c2ccccc2)nc1-c1ccncc1 | -6 | 2% | -18 | 7 | -118%*
N=c1c2c(-c3ccccc3)c(-c3ccccc3)n(Cc3ccco3)c2ncn1Cc1ccccc1 | -18 | -1% | 20 | -25 | i
C=C(C)C1CC=C(C)/C(=N/NC(=O)c2ccc(NC(=O)CCC)cc2)C1 (stereo not drawn) | 4 | 2% | 16 | -87* | i
CC(O)(c1cccc(F)c1)c1nc(-c2ccc(Cl)cc2)cs1 (stereo not drawn) | / | / | / | / | i
CCOC(=O)c1c(NC(=O)CNCCO)sc(C)c1C | -9 | 0% | -9 | -4 | i

From PubChem
